About 900 (1.7%) of roughly 53,000 compounds showed an effect of 50% or more. The full list was thinned out, with strong results kept by preference.
The compounds below were run on Mycobacterium tuberculosis (assay: Cornell - Phenotypic assay to identify agents that inhibit growth of Mycobacterium tuberculosis). Conditions: 10 mM as filed; unlikely as a test dose.
Format: functional
Design: scale not given: direction of the effect not stated beside the values

SMILES | Percent Effect [%]
c1ccc(-c2cccc(N3CCC(NCCc4cscn4)CC3)c2)cc1 | 93.63
COCCNc1cc(-c2ccccc2C(N)=O)c2cc[nH]c2n1 | 26.26
O=c1[nH]c2nc(N3CCSCC3)ncc2c(=O)n1-c1cccc(F)c1 | 12.37
Cc1cc2nc(C(C)C)cc(N3CCSCC3)n2n1 | -12.34
Cc1ccc(CN2CCc3nnc(CN4CCCC4=O)n3CC2)s1.O=C(O)C(F)(F)F | 32.68
CN(Cc1cccc(F)c1)C(=O)CN1CCCC1CCc1ccccc1 (centres undefined) | 61.93
COCCCNC(=O)Nc1ncc(-c2cccc(OC)c2)n1CCOC | 20.98
Cl.NCCc1cn(Cc2ccccn2)c2ccccc12 | -5.41
COc1nn(C)c2c1CCCN(C(=O)c1cc[nH]n1)C2 | 12.29
Cn1cc(CNc2nc3cc(Cl)ccc3n2C)cn1 | 16.71
CCNC(=O)[C@@H]1CN(Cc2ccccc2)C[C@H]1C(=O)c1ccc(F)cc1 | 56.73
CCn1nccc1C(=O)Nc1nc(C)c(C(C)=O)s1 | 37.96
CCOCC(=O)N1CCc2nc(C)nc(NC(C)C)c2CC1 | -12.05
CCn1c(C2CCCN2Cc2noc(C(C)(C)C)n2)nc2ccccc21 (centres undefined) | 13.86
CCOc1ccccc1C(=O)NS(=O)(=O)c1ccc2c(c1)OCCCO2 | 27.03
O=C1C(Sc2nnnn2C2CC2)CCN1c1ccccc1F (centres undefined) | -21.88
NCCc1n[nH]c(=O)n1-c1cccc(Cl)c1Cl | -33.73
CCNC(=O)NCc1ccc(-n2ccc(C(F)(F)F)n2)cc1 | 21.88
CC(C)n1nccc1C(=O)N1CCC(c2nnsc2S(C)(=O)=O)CC1 | 12.35
Fc1cccc(NCc2ncc[nH]2)c1 | 35.73
CS(=O)(=O)CCSCc1cc(F)cc2cccnc12 | -6.961
CN1CC2(CCCN(Cc3cccc(Oc4ccccc4)c3)C2)OC1=O (centres undefined) | 2.197
CCC(CO)NCc1ccc(-c2ccc(Cl)cc2)o1.Cl (centres undefined) | 16.24
Cc1cccc(NS(=O)(=O)c2cnn(C)c2)c1C#N | -1.344
CC(C)NC(=O)CCC(=O)N1CCC(c2noc3cc(F)ccc23)CC1 | -48.35

SMILES | Percent Effect [%]
COc1ccc(NC(=O)C(c2ccc(OC)cc2)N2CCOCC2)cc1 (centres undefined) | -0.3618
CCCNC(=O)NC(=O)CNc1c(F)cccc1N1CCCC1 | -0.2754
CCC(O)Cn1nc(-c2ccc(C(=O)O)cc2)cc1-c1ccc(F)cc1 (centres undefined) | 43.49
Cc1nn(C)c(C)c1NC(=O)CN1CCOC(CN(C)C)C1 (centres undefined) | 13.8
CN(C)C[C@@H]1C[C@@H]2CN(C(=O)Cc3cccs3)CC[C@@H]2N1C | -13.85
O=C(O)C(F)(F)F.O=C(O)C(F)(F)F.OCCN1CC2(CCN(CC3CC3)CC2)c2ccccc21 | 53.69
Cn1cc(CN2CC[C@H](O)[C@@H](n3ccc(=O)[nH]c3=O)CC2)cn1 | -40.44
NC(=O)C1CCCN(Cc2ccc(C(=O)Nc3cnns3)cc2)C1 (centres undefined) | 2.81
Cc1ccc(C)c(S(=O)(=O)CCN2CCCC2Cn2cncn2)c1 (centres undefined) | 23.02
Cc1nccn1C1CCCN(C(=O)c2ccc3c(c2)nc(C)n3C)C1 (centres undefined) | -4.275
CN(C)S(=O)(=O)N1CCOC(c2cccc(-c3cncnc3)n2)C1 (centres undefined) | 50.13
CN1CCN(Cn2nc(-c3cccs3)ccc2=O)CC1 | 17.93
COC(=O)c1ccc(C(=O)NCC(O)c2cccn2C)cc1 (centres undefined) | 64.24
O=C1CC(N2CCN(c3ccccc3O)CC2)C(=O)N1Cc1cccs1 (centres undefined) | 63.35
O=C(NC1CCCc2c1[nH]c1ccc(F)cc21)c1n[nH]c2c1CCC2 (centres undefined) | 5.755
CC(C)OCCn1nnnc1Cc1ccc(Br)cc1 | 80.17
Cc1nc(C)n(CC2CCCN(Cc3cccnc3)C2)n1 (centres undefined) | 6.124
CC(Nc1nc(-c2ccccc2)nc2c1CCNCC2)c1nccs1 (centres undefined) | 28.69
CNC(=O)CS(=O)(=O)NC1CCC(C)CC1 (centres undefined) | -17.27
O=C(Cc1cccnc1)N1CCCC(n2cncn2)C1 (centres undefined) | -17.88
Clc1cc(CN2CCCN3CCCC3C2)c2ncccc2c1 (centres undefined) | 58.38
O=C(c1cc2cccc(F)c2[nH]1)N1C[C@@H](O)[C@H](N2CCCC2)C1 | 36.56
Cc1csc(Nc2cc(C3CN(c4ccncn4)C3)nc(C)n2)n1 | 23.54
O=C(Cc1cccc(O)c1)N1CCCC(O)(CN2CCCC2)CC1 (centres undefined) | -1.621

— ChEMBL document CHEMBL3988442, “University of Dundee, Small-Polar-MMV Screening Library” (2021)
